Experimental findings from PubChem BioAssay (EPA / NIEHS) are described below.

Experiment [1] deals with Thyroid hormone receptor alpha (Rattus norvegicus) + Thyroid hormone receptor beta (Rattus norvegicus) (UniProt P18113+P63059). As to the kind of experiment: TOX21_TR_LUC_GH3_Antagonist_Followup: Tox21 GH3 Thyroid Hormone Receptor Antagonism Luciferase Follow-Up Assay (AID 2283942). A digest of the protocol: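 Rat pituitary GH3 cells with a TRα/TRβ-driven luciferase reporter, 5 h attachment, then 15 concentrations (92 uM to 5nM final) plus 1.0 nM T3 agonist, 24 h at 37C/5% CO2. ONE-Glo luminescence; signal change fitted against DMSO baseline.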

The target in a further experiment is THRA (gene 7067) (UniProt P10827). The experiment is described as follows: TOX21_TRA_COA_Antagonist_Followup_ratio: Tox21 Thyroid Hormone Receptor alpha Antagonism through Coactivator Recruitment Follow-Up Assay, Ratio (AID 2283953). A digest of the protocol:
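This follow-up to the GH3 luciferase screen checks specificity in a cell-free format. It measures SRC-2 coactivator peptide binding to TRα LBD by TR-FRET and scores loss of ratio signal relative to DMSO.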

In another experiment the target is THRB (gene 7068) (UniProt P10828). As to the kind of experiment: TOX21_TRB_BLA_Antagonist_Followup_ratio: Tox21 Thyroid Hormone Receptor beta Antagonism Beta-lactamase (BLA) Follow-Up Assay, Ratio (AID 2283958). The source says: The GeneBLAzer TRb-UAS-bla HEK293T assay kit for human TRb (ThermoFisherScientific Catalog No. K1684) was used as a secondary assay for specificity (TRb-bla).This assay contained the ligand-binding domain (LBD) of the human TRb fused to the DNA-binding domain of GAL4 stably integrated in the GeneBLAzer UAS-bla HEK293Tcell line. The reporter gene, b-lactamase, is under the transcriptional control of a UAS that binds the GAL4 DNA-binding domain. A cell viability assay was run in parallel for these cells as well using the CellTiter-Glo viability assay kit.TOX21_TRB_BLA_Antagonist_Followup_ratio is an assay readout measuring reporter gene via receptor activity and designed using inducible reporter (beta lactamase induction) detected with GAL4 b-lactamase reporter gene. The signal is derived from the ratio of cleaved (ch2) to uncleaved (ch1) reporter gene substrate used as the measure of target activity.Data from the assay component TOX21_TRB_BLA_Antagonist_Followup_ratio was analyzed into 1 assay endpoint. This assay endpoint, TOX21_TRB_BLA_Antagonist_Followup_ratio, was analyzed in the positive analysis fitting direction relative to DMSO as the negative control and baseline of activity. Using a type of inducible reporter, loss-of-signal activity can be used to understand changes in the reporter gene as they relate to the gene THRB. Furthermore, this assay endpoint can be referred to as a primary readout, because this assay has produced multiple assay endpoints and this ratio serves a reporter gene function to understand target activity. To generalize the intended target to other relatable targets, this assay endpoint is annotated to the nuclear receptor intended target family, where the subfamily is non-steroidal.
Sequence of THRB (gene 7068) (P10828 whole entry, looked up, the tested form may be a part): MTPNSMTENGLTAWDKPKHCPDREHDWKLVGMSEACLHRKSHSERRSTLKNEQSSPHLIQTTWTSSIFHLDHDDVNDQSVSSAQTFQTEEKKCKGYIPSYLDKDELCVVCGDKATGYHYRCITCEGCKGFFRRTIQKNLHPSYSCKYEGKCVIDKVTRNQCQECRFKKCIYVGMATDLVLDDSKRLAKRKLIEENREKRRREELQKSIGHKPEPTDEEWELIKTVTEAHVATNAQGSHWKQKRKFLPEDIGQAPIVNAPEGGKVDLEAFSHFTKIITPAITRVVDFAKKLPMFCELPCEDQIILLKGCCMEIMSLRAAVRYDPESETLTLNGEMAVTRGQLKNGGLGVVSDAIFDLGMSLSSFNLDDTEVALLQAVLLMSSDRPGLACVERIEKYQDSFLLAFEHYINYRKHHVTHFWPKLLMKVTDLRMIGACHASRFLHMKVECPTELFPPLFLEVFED
Cell Media Required: Growth (90% DMEM/F-12, 10% Fetal Bovine Calf Serum, 100U/ml Penicillin, 100 ug/ml Streptomycin), Assay (10ng/mL sodium selenite, 10 ug/mL humanapo-transferrin, 10 uM ethanolamine, 10 ug/mL insulin, 500 ug/mL bovine serum albumin (BSA))Assay Protocol: TRb-bla cells were dispensed at 3,000 cells/well in 5 uL of the assay medium containing phenol red-free DMEM with 2% charcoal-stripped FBS in 1,536-well black-wall/clear-bottom plates using an FRD. After 5-h incubation at 37C/5% CO2 for cell attachment to the well bottom, 23nL of follow-up compounds dissolved in DMSO, 11 concentrations in triplicate, and the positive control (T3; agonist format) were transferred to the assay plates using a Pintool station. The assay plates were incubated at 37C/5% CO2 for 18h. One microliter LiveBLAzer FRET-B/G CCF4-AM substrate was added to each well using an FRD. After 2-h incubation at room temperature, the fluorescence intensity was measured using an Envision plate reader. Data were expressed as the ratio of 460:530nm. The cytotoxicity of the compounds was measured in the same plates by adding 4 uL of CellTiter-Glo reagent to each well and incubating the plates at room temperature for 30 min. The luminescence intensity was measured using a ViewLux plate reader.For the luciferase reporter gene assay, 5 uL/well (agonist format) and 4 uL/well (antagonist format) ONE-Glo reagent (Promega Corporation) was added using an FRD and after 30-min incubation at room temperature, the luminescence intensity was measured using a ViewLux plate reader. Data were expressed as relative fluorescence units (cell viability assay) and relative luminescence units (luciferase reporter assay).

The target of experiment [2] is PGR (gene 5241) (UniProt P06401). The experiment is described as follows: TOX21_PR_BLA_Followup_Antagonist_ratio: Tox21 HEK293 Progesterone Receptor (PR) Antagonism Beta-lactamase Follow-Up Assay, Ratio (AID 2283934).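 Also: PR-UAS-bla HEK293T cells stimulated with 1 nM R5020 agonist for 16 hr.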 A digest of the protocol:
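Antagonist mode used 1 nM R5020 (final) as agonist on a beta-lactamase reporter line in HEK293T cells. Activity was taken from the substrate cleavage ratio after 16 hr exposure.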

Experiment [3] is described as follows: TOX21_PR_BLA_Followup_Agonist_viability: Viability Assessment in the Tox21 HEK293 Progesterone Receptor (PR) Agonism Beta-lactamase Follow-Up Assay (AID 2283935).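 Also: cells exposed to compound for 16 hr at 37 °C; signal loss means lower viability so actives are cytotoxic.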 The method in brief:
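Multiplexed viability counter-screen: ATP-coupled luciferase signal measured after 30 min at room temperature, following 16 hr compound treatment of PR-UAS-bla HEK293T cells grown in charcoal-stripped serum.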

In experiment [4] the target is PGR (gene 5241) (UniProt P06401). The experiment is described as follows: TOX21_PR_LUC_Followup_Antagonist: Tox21 HEK293 Progesterone Receptor (PR) Antagonism Luciferase Follow-Up Assay (AID 2283938).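 Also: curve fitted upward as signal gain over DMSO baseline despite antagonist label.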 A digest of the protocol: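 Cells are grown 5 days in charcoal-stripped-FBS assay medium, plated, left 5 h, then dosed with compound and incubated 16 h. ONE-Glo reagent is added and luminescence read after 30 min.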
Sequence of PGR (gene 5241) (P06401 whole entry, looked up): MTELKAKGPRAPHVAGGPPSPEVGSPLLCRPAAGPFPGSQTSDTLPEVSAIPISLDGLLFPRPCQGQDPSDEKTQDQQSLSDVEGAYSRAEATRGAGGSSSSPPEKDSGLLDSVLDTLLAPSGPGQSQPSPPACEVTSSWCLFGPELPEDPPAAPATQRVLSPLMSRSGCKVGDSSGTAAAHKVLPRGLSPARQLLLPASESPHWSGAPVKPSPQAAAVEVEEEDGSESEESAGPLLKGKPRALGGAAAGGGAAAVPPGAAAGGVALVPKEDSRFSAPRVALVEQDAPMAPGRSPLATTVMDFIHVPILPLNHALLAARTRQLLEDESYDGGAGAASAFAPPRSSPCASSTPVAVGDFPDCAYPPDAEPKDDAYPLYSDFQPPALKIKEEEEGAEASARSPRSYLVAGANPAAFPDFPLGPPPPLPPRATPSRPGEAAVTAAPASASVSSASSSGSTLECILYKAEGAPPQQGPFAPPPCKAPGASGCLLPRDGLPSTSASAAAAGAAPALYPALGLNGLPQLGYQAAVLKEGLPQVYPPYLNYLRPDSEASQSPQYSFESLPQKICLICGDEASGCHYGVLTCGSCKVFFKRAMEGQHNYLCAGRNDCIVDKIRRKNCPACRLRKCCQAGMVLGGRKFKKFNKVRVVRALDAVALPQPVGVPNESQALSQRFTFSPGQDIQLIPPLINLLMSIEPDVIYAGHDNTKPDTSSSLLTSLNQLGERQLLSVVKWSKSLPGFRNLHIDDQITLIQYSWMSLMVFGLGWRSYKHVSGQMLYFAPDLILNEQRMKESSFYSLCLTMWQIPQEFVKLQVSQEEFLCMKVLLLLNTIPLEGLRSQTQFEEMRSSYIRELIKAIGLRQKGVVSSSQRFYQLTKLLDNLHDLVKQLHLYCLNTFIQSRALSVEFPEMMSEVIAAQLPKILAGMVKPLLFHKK

A short description of experiment [5]: TOX21_PR_LUC_Followup_Antagonist_viability: Viability Assessment in the Tox21 HEK293 Progesterone Receptor (PR) Antagonism Luciferase Follow-Up Assay (AID 2283940).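 Also: cells exposed to compound for 16 h at 37 °C.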 The source says:
TOX21_PR_LUC_Followup is a secondary assay for specificity for the TOX21_PR_BLA_Agonist assay. To differentiate true PR agonists from cytotoxic substances, this follow up assay is multiplexed with a cell viability assay.TOX21_PR_LUC_Followup_Antagonist_viability is an assay readout measuring cellular ATP content and detected with CellTiter-Glo Luciferase-coupled ATP quantitation.TOX21_PR_LUC_Followup_Antagonist_viability used a type of viability reporter where loss-of-signal activity can be used to understand changes in the cell viability. Furthermore, this assay endpoint can be referred to as a secondary readout, because this assay has produced multiple assay endpoints where this one serves a viability function. To generalize the intended target to other relatable targets, this assay endpoint is annotated to the cell cycle intended target family, where the subfamily is cytotoxicity.
Quality Control Precautions: Maintain cells below 85-90% confluence in culture medium. […] Then 4 uL of ONE-Glo reagent (Promega, Madison, WI) was added to each plate using a BioRAPTR Flying Reagent Dispenser (FRD) workstation (Beckman Coulter, Indianapolis, IN, USA) and luminescence was quantified on a ViewLux (PerkinElmer, Shelton, CT) plate reader after 30 min incubation at room temperature.

A short description of experiment [6]: TOX21_PR_LUC_Followup_Agonist_viability: Viability Assessment in the Tox21 HEK293 Progesterone Receptor (PR) Agonism Luciferase Follow-Up Assay (AID 2283941).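 Also: compound exposure 16 h at 37 °C; loss of signal means cytotoxicity so actives lower viability.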 A digest of the protocol: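 Luminescent ATP quantitation (CellTiter-Glo) serves as the read-out; a drop flags cytotoxic compounds. Cells are HEK293-PR-A-luc grown in 10% charcoal-stripped FBS, plated 3,000/well, and exposed to compound for 16 h.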

Experiment [7] is described as follows: CEETOX_H295R_TESTO_noMTC: CeeTox H295R High-throughput Steroidogenesis Assay for Testosterone (TESTO), maximum tolerated concentration (MTC) filtered results only (AID 2283924; active = hit-call score of the fitted dose curve at least 0.9, where 1 is the maximum; inactive = score below 0.9). As to conditions: actives raise or lower the signal. A digest of the protocol: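 H295R cells prestimulated 48 h with 10 uM forskolin, then exposed 48 h to chemicals in 0.1% DMSO final. Testosterone in medium quantified by MTBE extraction and HPLC-MS/MS; bidirectional fit versus DMSO, concentrations […] filtered by MTT-based maximum tolerated concentration.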

Experiment [8] can be described thus: TOX21_PR_BLA_Followup_Antagonist_viability: Viability Assessment in the Tox21 HEK293 Progesterone Receptor (PR) Antagonism Beta-lactamase Follow-Up Assay (AID 2283936).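 Also: cells exposed to compound with R5020 agonist for 16 h; hits lower the luminescence signal meaning cytotoxicity.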 The method, then:
TOX21_PR_BLA_Followup is a secondary assay for specificity for the TOX21_PR_BLA_Agonist assay. To differentiate true PR agonists from cytotoxic substances, this follow up assay is multiplexed with a cell viability assay. The compounds were also tested for auto fluorescence that may interfere with the biological target readout resulting in potential false positives and/or negatives. To identify the compounds that stimulate PR signaling, a PR-UAS-bla GripTite cell line i.e. PR-UAS-bla HEK293T (Invitrogen, Carlsbad, CA, USA) containing a beta-lactamase reporter gene under the control of an UAS response element was used to screen Tox21 10K compound library. The cytotoxicity of the Tox21 compound library against the PR-bla cell line was tested in parallel by measuring the cell viability using CellTiter-Glo assay in the same wells. TOX21_PR_BLA_Followup_Antagonist_viability is a component of the TOX21_PR_BLA_Followup_Antagonist assay. This component measures cell viability using the CellTiter-Glo Luciferase-coupled ATP quantitation.TOX21_PR_BLA_Followup_Antagonist_viability used a type of viability reporter where loss-of-signal activity can be used to understand changes in the cell viability. Furthermore, this assay endpoint can be referred to as a secondary readout, because this assay has produced multiple assay endpoints where this one serves a viability function. […]

Records with an inconclusive call do not appear. The source made the active and inactive calls. The calls were made as follows, unless noted: active = hit-call score of the fitted dose curve at least 0.9, where 1 is the maximum; inconclusive = response in the unintended direction; inactive = score below 0.9.

Sequence of THRA (gene 7067) (P10827 whole entry, looked up, the tested form may be a part): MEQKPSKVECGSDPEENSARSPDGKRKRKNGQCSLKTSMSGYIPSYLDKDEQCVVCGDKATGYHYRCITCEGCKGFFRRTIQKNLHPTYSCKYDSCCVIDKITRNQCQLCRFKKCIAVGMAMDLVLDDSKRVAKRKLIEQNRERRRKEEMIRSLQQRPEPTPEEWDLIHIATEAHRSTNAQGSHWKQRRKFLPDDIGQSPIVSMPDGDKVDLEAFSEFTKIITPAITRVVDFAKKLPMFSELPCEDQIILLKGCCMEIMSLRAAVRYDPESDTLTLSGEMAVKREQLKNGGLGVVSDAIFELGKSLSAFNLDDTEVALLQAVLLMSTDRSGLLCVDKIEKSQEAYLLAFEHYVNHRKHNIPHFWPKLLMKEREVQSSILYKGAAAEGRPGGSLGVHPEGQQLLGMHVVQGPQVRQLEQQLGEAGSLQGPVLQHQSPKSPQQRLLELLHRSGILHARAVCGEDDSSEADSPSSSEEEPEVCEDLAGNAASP

As to `Nc1ccn([C@@H]2O[C@H](CO)[C@@H](O)C2O)c(=O)n1` (stereo not given in full), the result (in experiment [1]; in the experiment with THRA (gene 7067); with THRB (gene 7068)) was inactive.

The term AC50 denotes the concentration giving half of the maximal activity seen. On to `C[C@]12CC[C@@H]3c4ccc(O)cc4CC[C@H]3[C@@H]1C[C@@H](O)[C@@H]2O`, for which the AC50 in the experiment with PGR (gene 5241) [2] was 17.1 µM (active); with PGR (gene 5241) [4], 26 µM (active). The outcome in experiment [3], in experiment [5] and in experiment [6] was inactive.

On to `C/C=C/C(=O)C1=C(C)CCCC1(C)C`, for which, in experiment [7], the result was inactive.

Consider `O=c1cc(-c2ccccc2)oc2ccc3ccccc3c12`, for which the outcome (in experiment [1]; in the experiment with THRA (gene 7067)) was inactive.

As to `CC(C)c1c(C(=O)Nc2ccccc2)c(-c2ccccc2)c(-c2ccc(F)cc2)n1CC[C@@H](O)C[C@@H](O)CC(=O)O`, the result with THRA (gene 7067) and in the experiment with THRB (gene 7068) was inactive.

Take `Clc1ccc(Nc2nnc(Cc3ccncc3)c3ccccc23)cc1`: the outcome (in [1]; with THRA (gene 7067); with THRB (gene 7068)) was inactive.

As for `COc1ccccc1NC(=O)c1cc2ccccc2cc1O`, the AC50 in experiment [1] was 27.2 µM (active); in the experiment with THRB (gene 7068) it was 38.3 µM (active).

As for `C[C@]12CC[C@@H]3c4ccc(O)cc4CC[C@H]3[C@@H]1CC[C@@H]2OC(=O)CCC1CCCC1`, in the experiment with PGR (gene 5241) [2], the AC50 is 1.01 µM (active). Also, the compound was classed as inactive (in [3]; in [8]; with PGR (gene 5241) [4]).

Turning to `Nc1cc(Cl)c(-c2cc(Cl)c(N)cc2Cl)cc1Cl`, the AC50 was 58.1 µM (active) in [1] and 6.14 µM (active) with THRB (gene 7068). The result with THRA (gene 7067) was inactive.
